Results published in paper PMC7862700, “An all-to-all approach to the identification of sequence-specific readers for epigenetic DNA modifications on cytosine”.

How the values were obtained:
Experiment in all cases: DAPPL (digital affinity profiling via proximity ligation, sequencing); 10 mM Tris-HCl pH 7.5, 50 mM NaCl, 1 mM DTT, 4% glycerol, room temperature, 30 min; GST-TFs on glutathione beads, 16-mer random dsDNA library, 0.1% formaldehyde crosslink after washing; high values mean tight binding
HSF1 = HSF1 (Homo sapiens, UniProt Q00613 1-529); conditions: protein: recombinant; tags: N-terminal GST; chain copies: 3; dsDNA, one strand shown
Method in brief: (§1)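 Human transcription factors carrying a GST fusion were produced in yeast, bound to glutathione beads, tagged with DNA barcodes and pooled together with a tag-only sample. Each pool was held with 200 nmole of a random double-stranded 16-mer DNA library in Tris/NaCl/DTT/glycerol buffer for 30 min at room temperature, then washed, crosslinked in 0.1% formaldehyde, proximity-ligated with BsaI/T4 ligase (1 h, 37 °C), PCR-amplified and sequenced on an Illumina NextSeq500. Binding signal is the read frequency of each hexamer for a given factor divided by its frequency in the tag-only sample.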

FLI1 = molecular target: T1, FLI1 (Homo sapiens, UniProt Q01543 1-452); conditions: protein: recombinant; tags: N-terminal GST; dsDNA, one strand shown
T1 sequence: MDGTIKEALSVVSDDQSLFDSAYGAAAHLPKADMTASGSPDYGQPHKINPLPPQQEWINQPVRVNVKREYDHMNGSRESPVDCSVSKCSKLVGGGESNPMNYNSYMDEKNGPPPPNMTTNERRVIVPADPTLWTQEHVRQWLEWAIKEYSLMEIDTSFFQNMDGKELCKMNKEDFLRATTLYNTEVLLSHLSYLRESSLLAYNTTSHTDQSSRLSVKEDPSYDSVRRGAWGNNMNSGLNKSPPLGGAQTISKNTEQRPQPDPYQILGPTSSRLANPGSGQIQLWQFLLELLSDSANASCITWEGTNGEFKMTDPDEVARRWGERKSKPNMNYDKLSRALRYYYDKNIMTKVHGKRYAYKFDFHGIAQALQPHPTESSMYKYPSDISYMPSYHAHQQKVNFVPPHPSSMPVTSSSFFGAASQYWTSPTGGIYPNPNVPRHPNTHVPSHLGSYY
Method in brief: as §1

GABPA = molecular target: T2, GABPA (Homo sapiens, UniProt Q06546 1-454); conditions: protein: recombinant; tags: N-terminal GST; dsDNA, one strand shown
T2 sequence: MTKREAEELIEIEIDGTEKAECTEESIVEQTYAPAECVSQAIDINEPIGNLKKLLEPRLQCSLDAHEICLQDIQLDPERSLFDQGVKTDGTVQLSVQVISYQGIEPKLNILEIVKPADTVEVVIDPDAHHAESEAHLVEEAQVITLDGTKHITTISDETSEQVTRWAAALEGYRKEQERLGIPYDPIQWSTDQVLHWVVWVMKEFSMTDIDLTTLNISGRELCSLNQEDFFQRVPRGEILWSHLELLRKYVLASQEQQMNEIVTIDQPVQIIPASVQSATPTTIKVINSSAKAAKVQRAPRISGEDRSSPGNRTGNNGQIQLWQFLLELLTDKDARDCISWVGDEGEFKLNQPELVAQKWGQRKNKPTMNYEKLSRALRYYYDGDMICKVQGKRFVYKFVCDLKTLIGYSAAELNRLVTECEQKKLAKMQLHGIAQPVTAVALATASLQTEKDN
Method in brief: as §1

ERG = molecular target: T3, ERG (Homo sapiens, UniProt P11308 1-479); conditions: protein: recombinant; tags: N-terminal GST; dsDNA, one strand shown
T3 sequence: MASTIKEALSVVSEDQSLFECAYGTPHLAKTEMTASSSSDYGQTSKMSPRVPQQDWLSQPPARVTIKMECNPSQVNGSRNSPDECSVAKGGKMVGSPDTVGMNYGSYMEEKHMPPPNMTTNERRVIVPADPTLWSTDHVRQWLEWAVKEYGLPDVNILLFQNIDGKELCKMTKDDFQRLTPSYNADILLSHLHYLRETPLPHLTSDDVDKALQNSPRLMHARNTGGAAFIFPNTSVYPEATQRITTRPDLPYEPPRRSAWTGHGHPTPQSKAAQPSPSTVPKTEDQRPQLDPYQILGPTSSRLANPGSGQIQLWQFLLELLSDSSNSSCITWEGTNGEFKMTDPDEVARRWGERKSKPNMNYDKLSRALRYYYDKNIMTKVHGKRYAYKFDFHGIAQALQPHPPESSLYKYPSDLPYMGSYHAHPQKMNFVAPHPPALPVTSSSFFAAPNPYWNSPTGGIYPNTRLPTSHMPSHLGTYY
Method in brief: as §1

ELF1 = ELF1 (Homo sapiens, UniProt P32519 1-619); conditions: protein: recombinant; tags: N-terminal GST; dsDNA, one strand shown
Method in brief: as §1

SPIB = SPIB (Homo sapiens, UniProt Q01892 1-262); conditions: protein: recombinant; tags: N-terminal GST; dsDNA, one strand shown
Method in brief: as §1

ELK3 = molecular target: T4, ELK3 (Homo sapiens, UniProt P41970 1-407); conditions: protein: recombinant; tags: N-terminal GST; dsDNA, one strand shown
T4 sequence: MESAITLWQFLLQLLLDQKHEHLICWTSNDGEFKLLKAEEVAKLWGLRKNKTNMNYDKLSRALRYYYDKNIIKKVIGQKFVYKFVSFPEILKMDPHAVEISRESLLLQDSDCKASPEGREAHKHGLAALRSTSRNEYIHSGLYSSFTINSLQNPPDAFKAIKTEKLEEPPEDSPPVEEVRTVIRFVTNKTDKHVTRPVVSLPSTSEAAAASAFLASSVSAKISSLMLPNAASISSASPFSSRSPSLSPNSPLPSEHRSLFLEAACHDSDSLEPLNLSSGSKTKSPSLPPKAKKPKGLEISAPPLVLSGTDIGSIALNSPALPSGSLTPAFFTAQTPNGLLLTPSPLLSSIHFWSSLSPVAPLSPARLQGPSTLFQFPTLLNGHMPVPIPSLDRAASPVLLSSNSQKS
Method in brief: as §1

FEV = molecular target: T5, FEV (Homo sapiens, UniProt Q99581 1-238); conditions: protein: recombinant; tags: N-terminal GST; dsDNA, one strand shown
T5 sequence: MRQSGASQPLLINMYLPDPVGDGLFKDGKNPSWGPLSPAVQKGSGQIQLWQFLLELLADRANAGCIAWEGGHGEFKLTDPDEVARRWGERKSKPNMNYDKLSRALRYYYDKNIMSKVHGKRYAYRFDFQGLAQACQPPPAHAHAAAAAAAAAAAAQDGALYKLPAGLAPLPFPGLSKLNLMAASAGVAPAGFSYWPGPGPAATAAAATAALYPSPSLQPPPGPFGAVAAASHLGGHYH
Method in brief: as §1

ELK4 = molecular target: T6, ELK4 (Homo sapiens, UniProt P28324-2 1-405); conditions: protein: recombinant; tags: N-terminal GST; dsDNA, one strand shown
T6 sequence: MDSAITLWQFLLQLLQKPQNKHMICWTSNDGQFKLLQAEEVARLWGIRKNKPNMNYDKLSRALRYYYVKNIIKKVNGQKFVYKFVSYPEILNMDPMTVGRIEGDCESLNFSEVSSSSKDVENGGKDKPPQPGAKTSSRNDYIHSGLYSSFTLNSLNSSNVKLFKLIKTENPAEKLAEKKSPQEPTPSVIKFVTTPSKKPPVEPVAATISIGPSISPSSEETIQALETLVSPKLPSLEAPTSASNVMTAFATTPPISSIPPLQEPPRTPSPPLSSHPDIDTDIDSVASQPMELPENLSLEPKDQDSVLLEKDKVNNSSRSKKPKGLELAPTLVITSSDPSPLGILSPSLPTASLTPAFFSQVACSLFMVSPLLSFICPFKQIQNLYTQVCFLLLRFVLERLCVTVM
Method in brief: as §1

ETV1 = ETV1 (Homo sapiens, UniProt P50549 1-477); conditions: protein: recombinant; tags: N-terminal GST; dsDNA, one strand shown
Method in brief: as §1

ERF = molecular target: T7, ERF (Homo sapiens, UniProt P50548 1-548); conditions: protein: recombinant; tags: N-terminal GST; dsDNA, one strand shown
T7 sequence: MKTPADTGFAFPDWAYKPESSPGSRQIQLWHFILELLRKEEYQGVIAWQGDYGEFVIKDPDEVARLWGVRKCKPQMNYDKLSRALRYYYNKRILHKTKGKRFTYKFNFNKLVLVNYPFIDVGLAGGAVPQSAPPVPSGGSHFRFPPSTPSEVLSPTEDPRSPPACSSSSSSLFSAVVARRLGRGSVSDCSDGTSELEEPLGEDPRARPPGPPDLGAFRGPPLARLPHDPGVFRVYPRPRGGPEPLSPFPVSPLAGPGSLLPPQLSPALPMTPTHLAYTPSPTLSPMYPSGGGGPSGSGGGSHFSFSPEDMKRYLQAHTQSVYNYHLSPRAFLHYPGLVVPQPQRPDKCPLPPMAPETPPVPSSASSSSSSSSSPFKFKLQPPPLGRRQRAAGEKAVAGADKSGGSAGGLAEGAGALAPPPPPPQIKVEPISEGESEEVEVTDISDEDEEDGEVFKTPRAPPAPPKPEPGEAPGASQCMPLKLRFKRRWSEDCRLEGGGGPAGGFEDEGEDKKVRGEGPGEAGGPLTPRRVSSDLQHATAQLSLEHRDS
Method in brief: as §1

ETV3L = molecular target: T8, ETV3L (Homo sapiens, UniProt Q6ZN32 1-361); conditions: protein: recombinant; tags: N-terminal GST; dsDNA, one strand shown
T8 sequence: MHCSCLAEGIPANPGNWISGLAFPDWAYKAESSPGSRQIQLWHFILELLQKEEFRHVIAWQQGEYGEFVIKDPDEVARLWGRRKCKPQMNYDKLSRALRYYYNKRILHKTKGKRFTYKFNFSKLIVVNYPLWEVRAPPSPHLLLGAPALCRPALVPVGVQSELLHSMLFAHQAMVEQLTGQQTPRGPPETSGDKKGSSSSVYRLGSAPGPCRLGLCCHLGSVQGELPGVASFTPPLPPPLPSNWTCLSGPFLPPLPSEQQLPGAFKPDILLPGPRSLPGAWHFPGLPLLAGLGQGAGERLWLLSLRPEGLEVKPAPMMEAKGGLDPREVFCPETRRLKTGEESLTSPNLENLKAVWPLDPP
Method in brief: as §1

ETS2 = molecular target: T9, ETS2 (Homo sapiens, UniProt P15036 1-469); conditions: protein: recombinant; tags: N-terminal GST; dsDNA, one strand shown
T9 sequence: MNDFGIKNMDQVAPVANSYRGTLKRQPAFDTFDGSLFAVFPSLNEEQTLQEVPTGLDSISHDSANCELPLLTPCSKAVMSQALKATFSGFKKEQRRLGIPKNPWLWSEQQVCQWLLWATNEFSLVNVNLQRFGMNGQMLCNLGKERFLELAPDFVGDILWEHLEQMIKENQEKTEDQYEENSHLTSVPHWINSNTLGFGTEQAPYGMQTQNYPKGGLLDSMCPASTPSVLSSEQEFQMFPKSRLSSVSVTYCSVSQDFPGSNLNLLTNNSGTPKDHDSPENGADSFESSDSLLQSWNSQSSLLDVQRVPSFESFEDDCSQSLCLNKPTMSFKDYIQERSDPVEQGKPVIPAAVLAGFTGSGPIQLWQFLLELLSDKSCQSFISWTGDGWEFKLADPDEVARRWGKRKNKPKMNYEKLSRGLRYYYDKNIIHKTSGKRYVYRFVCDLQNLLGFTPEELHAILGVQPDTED
Method in brief: as §1

SPDEF = molecular target: T10, SPDEF (Homo sapiens, UniProt O95238 1-335); conditions: protein: recombinant; tags: N-terminal GST; dsDNA, one strand shown
T10 sequence: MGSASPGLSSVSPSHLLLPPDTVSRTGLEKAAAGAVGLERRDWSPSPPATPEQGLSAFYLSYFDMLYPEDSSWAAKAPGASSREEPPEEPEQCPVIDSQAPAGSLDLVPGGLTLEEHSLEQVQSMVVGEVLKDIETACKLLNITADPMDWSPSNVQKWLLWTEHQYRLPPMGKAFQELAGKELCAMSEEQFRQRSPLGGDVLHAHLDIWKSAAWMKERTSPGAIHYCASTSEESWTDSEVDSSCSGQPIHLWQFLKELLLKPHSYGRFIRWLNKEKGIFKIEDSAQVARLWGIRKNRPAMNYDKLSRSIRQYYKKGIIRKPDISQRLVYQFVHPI
Method in brief: as §1

Sequence of ELF1 (P32519 whole entry): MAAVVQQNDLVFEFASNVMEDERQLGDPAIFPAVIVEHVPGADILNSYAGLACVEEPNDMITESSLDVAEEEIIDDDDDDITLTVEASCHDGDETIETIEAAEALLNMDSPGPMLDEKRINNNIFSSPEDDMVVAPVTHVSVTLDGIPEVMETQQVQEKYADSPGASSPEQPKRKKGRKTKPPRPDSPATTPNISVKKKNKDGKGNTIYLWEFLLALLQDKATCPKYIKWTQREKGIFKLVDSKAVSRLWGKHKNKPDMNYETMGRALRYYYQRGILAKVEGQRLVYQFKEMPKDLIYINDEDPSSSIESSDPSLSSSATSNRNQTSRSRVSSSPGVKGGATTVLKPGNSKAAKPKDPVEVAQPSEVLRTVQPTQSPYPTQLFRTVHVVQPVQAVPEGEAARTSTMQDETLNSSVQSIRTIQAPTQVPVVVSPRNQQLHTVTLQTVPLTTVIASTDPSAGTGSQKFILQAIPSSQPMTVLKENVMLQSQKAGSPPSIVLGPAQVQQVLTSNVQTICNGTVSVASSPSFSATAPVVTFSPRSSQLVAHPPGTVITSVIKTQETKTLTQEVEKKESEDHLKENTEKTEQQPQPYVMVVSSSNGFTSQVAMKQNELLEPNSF
Sequence of SPIB (Q01892 whole entry): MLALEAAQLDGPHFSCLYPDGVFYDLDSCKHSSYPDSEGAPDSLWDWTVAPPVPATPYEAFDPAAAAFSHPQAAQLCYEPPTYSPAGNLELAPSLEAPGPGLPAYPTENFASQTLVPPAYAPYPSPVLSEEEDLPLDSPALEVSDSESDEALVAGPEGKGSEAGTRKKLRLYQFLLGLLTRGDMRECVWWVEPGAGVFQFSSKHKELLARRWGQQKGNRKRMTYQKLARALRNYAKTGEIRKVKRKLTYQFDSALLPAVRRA
Sequence of HSF1 (Q00613 whole entry, the tested form may be a part): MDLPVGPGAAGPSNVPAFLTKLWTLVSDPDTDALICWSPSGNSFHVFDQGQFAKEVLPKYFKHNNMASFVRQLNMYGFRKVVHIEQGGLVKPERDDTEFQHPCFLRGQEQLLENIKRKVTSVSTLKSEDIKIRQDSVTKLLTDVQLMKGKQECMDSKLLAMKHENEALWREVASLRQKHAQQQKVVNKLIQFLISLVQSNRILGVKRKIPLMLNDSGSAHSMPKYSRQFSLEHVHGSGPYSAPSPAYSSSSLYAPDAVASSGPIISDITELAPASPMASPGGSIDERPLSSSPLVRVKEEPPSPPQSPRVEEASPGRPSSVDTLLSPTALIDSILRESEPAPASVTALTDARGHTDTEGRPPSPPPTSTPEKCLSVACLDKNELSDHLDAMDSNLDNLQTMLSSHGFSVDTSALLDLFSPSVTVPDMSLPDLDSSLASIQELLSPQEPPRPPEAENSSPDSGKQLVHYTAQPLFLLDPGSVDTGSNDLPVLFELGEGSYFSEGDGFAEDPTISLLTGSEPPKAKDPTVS
Sequence of ETV1 (P50549 whole entry): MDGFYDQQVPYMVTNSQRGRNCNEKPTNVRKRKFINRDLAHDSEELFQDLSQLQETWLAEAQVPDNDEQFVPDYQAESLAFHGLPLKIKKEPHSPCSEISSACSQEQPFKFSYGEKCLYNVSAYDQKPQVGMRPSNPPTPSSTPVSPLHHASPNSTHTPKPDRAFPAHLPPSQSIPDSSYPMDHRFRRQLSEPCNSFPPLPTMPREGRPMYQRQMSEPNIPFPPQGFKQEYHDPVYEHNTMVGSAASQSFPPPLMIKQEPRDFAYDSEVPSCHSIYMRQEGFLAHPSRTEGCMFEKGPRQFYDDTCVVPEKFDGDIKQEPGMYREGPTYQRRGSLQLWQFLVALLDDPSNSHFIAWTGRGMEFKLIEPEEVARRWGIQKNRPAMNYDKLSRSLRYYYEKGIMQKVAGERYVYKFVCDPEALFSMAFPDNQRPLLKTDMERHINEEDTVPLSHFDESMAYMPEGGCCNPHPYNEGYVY

Row | Sequence | binding signal (HSF1) | binding signal (FLI1) | binding signal (GABPA) | binding signal (ERG) | binding signal (ELF1) | binding signal (SPIB) | binding signal (ELK3) | binding signal (FEV) | binding signal (ELK4) | binding signal (ETV1) | binding signal (ERF) | binding signal (ETV3L) | binding signal (ETS2) | binding signal (SPDEF)
1 | TCCGAG | 1.03 fold enrichment (6-mer frequency, TF over GST control) | – | – | – | – | – | – | – | – | – | – | – | – | –
2 | CGGGCT | – | 1.05 fold enrichment (6-mer frequency, TF over GST control) | 1.05 fold enrichment (6-mer frequency, TF over GST control) | 1.02 fold enrichment (6-mer frequency, TF over GST control) | 1.04 fold enrichment (6-mer frequency, TF over GST control) | 1.13 fold enrichment (6-mer frequency, TF over GST control) | 1.14 fold enrichment (6-mer frequency, TF over GST control) | 1.01 fold enrichment (6-mer frequency, TF over GST control) | 1.18 fold enrichment (6-mer frequency, TF over GST control) | 1.07 fold enrichment (6-mer frequency, TF over GST control) | 1.05 fold enrichment (6-mer frequency, TF over GST control) | 1.01 fold enrichment (6-mer frequency, TF over GST control) | 1.07 fold enrichment (6-mer frequency, TF over GST control) | 1.07 fold enrichment (6-mer frequency, TF over GST control)
